PubChem BioAssay (Tox21)
Records with an inconclusive call do not appear. Where a call stands in place of a potency, no number is given. Unmarked numbers belong to inactive results. Calls of active or inactive are those of the source. The call rests on the fitted dose curve; in most records, active means well fitted curve in the direction sought with a large enough effect in the repeat runs; inconclusive means weak or mixed curves; inactive means no such curve, though single readings can be large; an effect the other way counts as inactive or inconclusive.

Legend:
[1] = qHTS RealTime-Glo MT Cell Viability Assay in HepG2 cells - 8 hour (AID 1224873); further: nearly all actives have a fitted effect of over 55% in size; further: potency means the concentration at half of the fitted maximal effect
Procedure, shortened: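 HepG2 cells (600/well) mixed with RealTime-Glo MT reagent, settled 5 h at 37 C/5% CO2 before compound addition. Nonlytic NanoLuc luminescence from viable-cell prosubstrate reduction read repeatedly during 40 h treatment at 37 C.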

[2] = qHTS RealTime-Glo MT Cell Viability Assay in HEK293 cells - 40 hour (AID 1224874); conditions: RealTime-Glo luminescence; max response: hits give low values; further: nearly all actives have a fitted effect of over 50% in size; further: potency means the concentration at half of the fitted maximal effect
Procedure, shortened: (§1)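 Viable HEK293 cells reduce a cell-permeant prosubstrate; the product diffuses out and is consumed by NanoLuc in the medium to give light. Compounds went in after a 5 h incubation and plates were read over the treatment course.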

[3] = A CellTox Green Cytotoxicity Assay to monitor cytotoxicity in HEK293 cells - 24 hour (AID 1224875); further: nearly all actives have a fitted effect of over 45% in size; further: potency means the concentration at half of the fitted maximal effect
Procedure, shortened: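 Fluorescence intensity, read at 0, 8, 16, 24, 32 and 40 h of compound treatment, reflected dye binding to DNA of dead HEK293 cells; compounds (23 nL, DMSO) were added 5 h after plating cells with reagent.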

[4] = A CellTox Green Cytotoxicity Assay to monitor cytotoxicity in HepG2 cells - 16 hour (AID 1224876); further: nearly all actives have a fitted effect of over 45% in size; further: potency means the concentration at half of the fitted maximal effect
Procedure, shortened: (§2)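 Using 1536-well format, dye-containing HepG2 suspension was seeded, allowed 5 h at 37 C/5% CO2, dosed by pintool with compounds, positive and negative controls, and imaged for fluorescence across 40 h.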

[5] = qHTS RealTime-Glo MT Cell Viability Assay in HepG2 cells - 32 hour (AID 1224877); further: nearly all actives have a fitted effect of over 55% in size; further: potency means the concentration at half of the fitted maximal effect
Procedure, shortened: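 Tox21 10K library screened in qHTS format on HepG2 cells carrying RealTime-Glo reagents. Compounds were added after a 5 h preincubation, and the luminescent signal from continuous culture was measured repeatedly during 40 h treatment.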

[6] = A CellTox Green Cytotoxicity Assay to monitor cytotoxicity in HepG2 cells - 24 hour (AID 1224878); further: nearly all actives have a fitted effect of over 45% in size; further: potency means the concentration at half of the fitted maximal effect
Procedure, shortened: as §2

[7] = A CellTox Green Cytotoxicity Assay to monitor cytotoxicity in HepG2 cells - 40 hour (AID 1224879); further: nearly all actives have a fitted effect of over 40% in size; further: potency means the concentration at half of the fitted maximal effect
Procedure, shortened: as §2

[8] = qHTS RealTime-Glo MT Cell Viability Assay in HEK293 cells - 16 hour (AID 1224872); further: potency means the concentration at half of the fitted maximal effect; nearly all actives have a fitted effect of over 50% in size
Procedure, shortened: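 Luminescence generated by NanoLuc from substrate produced by living HEK293 cells served as the viability signal. Each value reflects the reading at its stated time point during continuous 40 h compound exposure at 37 C.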

[9] = qHTS RealTime-Glo MT Cell Viability Assay in HEK293 cells - 0 hour (AID 1224880); further: top concentration of the series differs between compounds; nearly all actives have a fitted effect of over 45% in size
Procedure, shortened: as §1

CC(C)(O)c1cnn2c(-c3ccc(F)c(-c4c(F)cccc4C#N)c3)cnc2n1
Potency [1]: inactive
Potency [2]: 4.9 µM (active)
Potency [3]: inactive
Potency [4]: inactive
Potency [5]: inactive
Potency [6]: inactive
Potency [7]: inactive

C[C@H]1CC[C@@H]2[C@@H](C)[C@H]3[C@H](C[C@H]4[C@@H]5CC=C6CC(O[C@@H]7O[C@H](CO)[C@H](O)[C@H](O[C@@H]8O[C@H](CO)[C@@H](O)[C@H](O)[C@H]8O)[C@H]7O[C@H]7O[C@@H](C)[C@H](O)[C@@H](O)[C@H]7O)CC[C@]6(C)[C@H]5CC[C@]34C)N2C1 (some centres undefined)
Potency [8]: 12.7 µM (active)
Potency [1]: 45.1 µM (active)
Potency [3]: 4.51 µM (active)
Potency [4]: 22.6 µM (active)
Potency [5]: 50.6 µM (active)
Potency [6]: 11.3 µM (active)

CC(O)C#N (centres undefined)
Potency [1]: inactive
max response [2]: -0.282%
Potency [3]: inactive
Potency [4]: inactive
Potency [5]: inactive
Potency [6]: inactive
Potency [7]: inactive
Potency [9]: inactive

CCOc1cc(C(C)(C)C)ccc1C1COC(c2c(F)cccc2F)=N1 (centres undefined)
Potency [1]: inactive
Potency [5]: inactive
Potency [6]: inactive
Potency [9]: inactive

CSCCCN=C=S
Potency [1]: inactive
Potency [5]: inactive

OC(c1ccc(Cl)cc1)(c1ccc(Cl)cc1)C(Cl)(Cl)Cl
Potency [1]: inactive
Potency [4]: inactive
Potency [5]: inactive
Potency [6]: inactive
Potency [7]: inactive
Potency [9]: inactive

CC[C@H](C)[C@H]1O[C@]2(C=C[C@@H]1C)C[C@@H]1C[C@@H](C/C=C(\C)[C@@H](O[C@H]3C[C@H](OC)[C@@H](O[C@H]4C[C@H](OC)[C@@H](O)[C@H](C)O4)[C@H](C)O3)[C@@H](C)/C=C/C=C3\CO[C@@H]4[C@H](O)C(C)=C[C@@H](C(=O)O1)[C@]34O)O2
Potency [2]: 10.3 µM (active)
Potency [3]: inactive
Potency [9]: inactive

O=C(Cl)c1ccc(Cl)cc1
Potency [1]: inactive
Potency [3]: inactive
Potency [4]: inactive
Potency [5]: inactive
Potency [6]: inactive
Potency [7]: inactive
Potency [9]: inactive

CCN(CC)c1c([N+](=O)[O-])cc(C(F)(F)F)c(N)c1[N+](=O)[O-]
Potency [2]: 21.9 µM (active)

CC(=O)[O-].CC(=O)[O-].O.O.[Cd+2]
Potency [1]: inactive
Potency [2]: 15.3 µM (active)
Potency [6]: 48.3 µM (active)
Potency [7]: 27.2 µM (active)
Potency [9]: inactive

CC1(c2ccc(Oc3ccccc3)cc2)OC(=O)N(Nc2ccccc2)C1=O (centres undefined)
Potency [1]: 49.3 µM (active)
Potency [7]: 55.3 µM (active)

CN(C)C1CSSSC1
Potency [1]: inactive
Potency [3]: inactive
Potency [4]: inactive
Potency [5]: inactive
Potency [6]: inactive
Potency [7]: inactive

CC1(C)CC/C(=C/c2ccc(Cl)cc2)C1(O)Cn1cncn1 (centres undefined)
Potency [1]: inactive
Potency [3]: inactive
Potency [5]: inactive
Potency [9]: inactive

COC(=O)N(C(=O)N1CO[C@@]2(C(=O)OC)Cc3cc(Cl)ccc3C2=N1)c1ccc(OC(F)(F)F)cc1
Potency [3]: inactive
Potency [5]: inactive
Potency [6]: inactive
Potency [7]: inactive
Potency [9]: inactive

ClCc1ccc(Cl)cc1Cl
Potency [1]: inactive
Potency [4]: inactive
Potency [5]: inactive
Potency [6]: inactive
Potency [7]: inactive
Potency [9]: inactive

Cc1cc(C(C)(C)c2cc(C)c(O)c(C)c2)cc(C)c1O
Potency [3]: inactive
Potency [9]: inactive

CC(Cl)CN(C)C (centres undefined)
Potency [1]: inactive
Potency [4]: inactive
Potency [5]: inactive
Potency [6]: inactive
Potency [7]: inactive
